# From PubChem BioAssay (EPA / NIEHS)
# Inconclusive results are not listed. Active and inactive are the calls of the source. How the source made its calls, unless noted: active means hit-call score of the fitted dose curve at least 0.9, where 1 is the maximum; inconclusive means response in the unintended direction; inactive means score below 0.9.
# What was measured:
# [1] = ATG_TAL_CIS: Attagene CIS-FACTORIAL HepG2 Assay for human TAL Basal Promoter (AID 2282966; active means hit-call score of the fitted dose curve at least 0.9, where 1 is the maximum; inactive means score below 0.9;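 further: background control endpoint measuring basal TAL promoter reporter mRNA not a specific factor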); settings: HepG2 Attagene cis-factorial TAL promoter reporter; actives raise or lower the signal
# Procedure, shortened: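 HepG2 cells were transiently transfected with promoter-driven multiplexed reporter units and dosed for 24 h. Reporter mRNA was measured by RT-PCR with capillary electrophoresis fluorescence; bidirectional fits used DMSO as baseline, serving as a background control.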
# [2] = ATG_TGFb_CIS: Attagene CIS-FACTORIAL HepG2 Assay for human Transforming Growth Factor (TGF) (AID 2282967; active means hit-call score of the fitted dose curve at least 0.9, where 1 is the maximum; inactive means score below 0.9); settings: HepG2 Attagene CIS TGFb reporter, mRNA transcription; actives raise or lower the signal
# Procedure, shortened: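 Bidirectional fitting relative to DMSO gave the endpoint. Underlying data: reporter mRNA from HepG2 cells carrying transiently transfected cis-regulated reporter constructs, harvested 24 h after dosing and analyzed by RT-PCR and capillary electrophoresis.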
# [3] = ATG_VDRE_CIS: Attagene CIS-FACTORIAL HepG2 Assay for human Vitamin D Receptor Element (VDRE) (AID 2282968; active means hit-call score of the fitted dose curve at least 0.9, where 1 is the maximum; inactive means score below 0.9); settings: HepG2 VDRE cis-reporter transcription, actives raise or lower the signal
# Procedure, shortened: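 Transiently transfected HepG2 cells carrying cis-regulated reporter transcription units were exposed for 24 h. Reporter mRNA was measured by RT-PCR with fluorescent labelling and capillary electrophoresis, and fitted in both directions against DMSO.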
# [4] = target: Estrogen receptor (Homo sapiens) (UniProt P03372); experiment: ATG_ERa_TRANS: Attagene TRANS-FACTORIAL HepG2 Assay for human Estrogen Receptor alpha (ERa) (AID 2282970); settings: HepG2 Attagene TRANS ERa GAL4 reporter, mRNA
# Procedure, shortened: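 HepG2 cells transiently transfected with multiplexed GAL4-UAS reporter units; ERa activity read via exogenous chimeric NR-Gal4 protein. After 24 hour compound exposure, reporter mRNA measured by RT-PCR with 6-FAM labelling and capillary electrophoresis; gain-of-signal fitted relative to DMSO.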
# [5] = target: X-box-binding protein 1 (Homo sapiens) (UniProt P17861); experiment: ATG_Xbp1_CIS: Attagene CIS-FACTORIAL HepG2 Assay for human X-box Binding Protein 1 (XBP1) (AID 2282972; active means hit-call score of the fitted dose curve at least 0.9, where 1 is the maximum; inactive means score below 0.9); settings: HepG2 XBP1 cis-element reporter, Attagene multiplex; actives raise or lower the signal
# Procedure, shortened: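 HepG2 cells transiently transfected with cis-regulated multiple reporter transcription units; endogenous transcription factor activity measured 24 hours after chemical dosing. Reporter mRNA quantified by RT-PCR, 6-FAM primer extension, HpaI digestion and capillary electrophoresis; bidirectional fitting versus DMSO.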
# [6] = ATG_M_19_TRANS: Attagene TRANS-FACTORIAL HepG2 Assay for M19 Transcription Factor (Internal Marker) (AID 2282974); settings: HepG2 Attagene TRANS-FACTORIAL M19 internal marker reporter
# Procedure, shortened: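 HepG2 transiently transfected with GAL4-UAS multiplex reporter constructs, exposed 24 h; reporter RNA quantified by RT-PCR, 6-FAM labeling, HpaI digestion and capillary electrophoresis; internal background marker fitted upward versus DMSO.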
# [7] = ATG_M_06_TRANS: Attagene TRANS-FACTORIAL HepG2 Assay for M06 Transcription Factor (Internal Marker) (AID 2282983); settings: HepG2 Attagene TRANS M06 internal marker reporter;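 further: reporter transcript level by RT-PCR then capillary electrophoresis fluorescence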
# Procedure, shortened: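 HepG2 cells transiently transfected with multiplexed GAL4-UAS reporter transcription units; after 24 h compound exposure, reporter mRNA measured by RT-PCR, FAM-labelled primer extension, HpaI digestion and capillary electrophoresis. Gain-of-signal fitted versus DMSO baseline; background control readout.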
# [8] = ATG_M_32_TRANS: Attagene TRANS-FACTORIAL HepG2 Assay for M32 Transcription Factor (Internal Marker) (AID 2282984); settings: HepG2 Attagene TRANS M32 internal marker reporter
# Procedure, shortened: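 HepG2 cells transiently transfected with GAL4-UAS reporter units, dosed for 24 hours. Reporter mRNA quantified by RT-PCR, 6-FAM labelling, HpaI digestion and capillary electrophoresis; internal-marker signal fitted upward relative to DMSO.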
# [9] = target: Transcriptional activator Myb (Homo sapiens) (UniProt P10242); experiment: ATG_Myb_CIS: Attagene CIS-FACTORIAL HepG2 Assay for human Myeloblastosis (Myb) Proto-Oncogene Transcription Factor (AID 2282986; active means hit-call score of the fitted dose curve at least 0.9, where 1 is the maximum; inactive means score below 0.9); settings: HepG2 Attagene CIS-FACTORIAL Myb reporter transcription; actives raise or lower the signal
# Procedure, shortened: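 Transiently transfected HepG2 cells carrying a multiplexed cis-promoter reporter set report endogenous Myb activity after 24 h compound exposure. Reporter mRNA is read by RT-PCR with capillary electrophoresis of fluorescent products, fitted bidirectionally against DMSO.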
# [10] = ATG_GAL4_TRANS: Attagene TRANS-FACTORIAL HepG2 Assay for GAL4 (Internal Marker) (AID 2282976); settings: HepG2 Attagene TRANS GAL4 internal marker reporter
# Procedure, shortened: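 HepG2 cells transiently transfected with multiplexed GAL4-UAS reporter constructs were dosed for 24 h. Reporter mRNA was measured by RT-PCR, 6-FAM primer extension, HpaI digestion and capillary electrophoresis, and gain of signal was fitted relative to DMSO.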
# [11] = target: Glucocorticoid receptor (Homo sapiens) (UniProt P04150); experiment: ATG_GR_TRANS: Attagene TRANS-FACTORIAL HepG2 Assay for human Glucocorticoid Receptor (GR) (AID 2282978); settings: HepG2 Attagene TRANS GR reporter, mRNA transcription;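 further: activators score as hits since higher reporter transcript over DMSO is fitted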
# Procedure, shortened: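 HepG2 cells transiently transfected with GAL4-UAS reporter units and exogenous GR-Gal4 chimera, dosed 24 h. Reporter mRNA by RT-PCR, FAM labeling, HpaI digest and capillary electrophoresis; gain-of-signal fit versus DMSO.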
# [12] = target: Hepatocyte nuclear factor 4-alpha (Homo sapiens) (UniProt P41235); experiment: ATG_HNF4a_TRANS: Attagene TRANS-FACTORIAL HepG2 Assay for human Hepatocyte Nuclear Factor 4 alpha (HNF4a) (AID 2282982); settings: HepG2 HNF4a transactivation reporter, mRNA readout
# Procedure, shortened: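 HepG2 cells transiently transfected with HNF4a-Gal4 chimera and GAL4-UAS reporter units, dosed for 24 h. Reporter mRNA measured by RT-PCR, fluorescent primer extension and capillary electrophoresis; gain-of-signal fitted relative to DMSO.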
# [13] = target: Nuclear receptor subfamily 4 group A member 2 (Homo sapiens) (UniProt P43354); experiment: ATG_NURR1_TRANS: Attagene TRANS-FACTORIAL HepG2 Assay for human Nuclear Receptor Related Protein 1 (NURR1) (AID 2282985); settings: HepG2 Attagene TRANS reporter, mRNA readout
# Procedure, shortened: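 HepG2 cells transiently transfected with NURR1-Gal4 chimera and GAL4-UAS reporter units; after 24 hr compound exposure, reporter mRNA quantified by RT-PCR and capillary electrophoresis; gain of signal fitted against DMSO.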
# [14] = target: Nuclear receptor subfamily 1 group I member 3 (Homo sapiens) (UniProt Q14994); experiment: ATG_CAR_TRANS: Attagene TRANS-FACTORIAL HepG2 Assay for human Constitutive Androstane Receptor (CAR) (AID 2282969); settings: HepG2 Attagene TRANS-FACTORIAL CAR reporter;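 further: activators raise reporter mRNA above DMSO so AC50 marks induction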
# Procedure, shortened: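 HepG2 cells transiently transfected with GAL4-UAS reporter units; TRANS format reads activity of exogenous chimeric NR-Gal4 protein. After 24 h dosing, reporter mRNA quantified by RT-PCR, 6-FAM labelling and capillary electrophoresis; gain of signal fitted against DMSO.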
# [15] = target: Steroid hormone receptor ERR1 (Homo sapiens) (UniProt P11474); experiment: ATG_ERRa_TRANS: Attagene TRANS-FACTORIAL HepG2 Assay for human Estrogen-Related Receptor alpha (ERRa) (AID 2282971); settings: HepG2 Attagene TRANS reporter, ERRa transactivation
# Procedure, shortened: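 HepG2 cells transiently transfected with multiplexed GAL4-UAS reporter units reading chimeric ERRa-Gal4 activity; 24 h compound exposure. Reporter mRNA measured by RT-PCR, 6-FAM labelling, HpaI digest and capillary electrophoresis; gain of signal fitted versus DMSO baseline.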
# [16] = target: Estrogen-related receptor gamma (Homo sapiens) (UniProt P62508); experiment: ATG_ERRg_TRANS: Attagene TRANS-FACTORIAL HepG2 Assay for human Estrogen-Related Receptor gamma (ERRg) (AID 2282977); settings: HepG2 Attagene TRANS reporter, ERRg transactivation;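 further: hits increase reporter signal over DMSO so potencies reflect activators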
# Procedure, shortened: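 HepG2 cells transiently transfected with multiplexed GAL4-UAS reporter units driven by chimeric NR-Gal4 proteins; 24 h exposure. Reporter mRNA quantified by RT-PCR, fluorescent labelling, HpaI digestion and capillary electrophoresis; gain of signal vs DMSO.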
# [17] = target: Oxysterols receptor LXR-alpha (Homo sapiens) (UniProt Q13133); experiment: ATG_LXRa_TRANS: Attagene TRANS-FACTORIAL HepG2 Assay for human Liver X Receptor alpha (LXRa) (AID 2282980); settings: HepG2 Attagene TRANS reporter, LXRa transactivation
# Procedure, shortened: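 HepG2 cells were transiently transfected with multiplexed reporter units driven by chimeric LXRa–GAL4 fusion proteins, then dosed for 24 h. Reporter mRNA was quantified by RT-PCR, fluorescent labelling and capillary electrophoresis; gain of signal fitted against DMSO baseline.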
# [18] = target: Oxysterols receptor LXR-beta (Homo sapiens) (UniProt P55055); experiment: ATG_LXRb_TRANS: Attagene TRANS-FACTORIAL HepG2 Assay for human Liver X Receptor beta (LXRb) (AID 2282981); settings: HepG2 Attagene TRANS GAL4-LXRb reporter, mRNA
# Procedure, shortened: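 HepG2 cells transiently transfected with GAL4-UAS reporter units for chimeric NR-Gal4 proteins, dosed for 24 h. Reporter transcripts measured by RT-PCR and capillary electrophoresis; gain-of-signal fitting relative to DMSO.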
# [19] = target: Bile acid receptor (Homo sapiens) (UniProt Q96RI1); experiment: ATG_FXR_TRANS: Attagene TRANS-FACTORIAL HepG2 Assay for Farnesoid X Receptor (FXR) (AID 2282979); settings: HepG2 Attagene TRANS FXR-GAL4 reporter transcription;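 further: hits raise reporter mRNA above DMSO so AC50 marks FXR activation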
# Procedure, shortened: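 HepG2 cells transiently transfected with reporter constructs in which a chimeric FXR-GAL4 protein drives a GAL4-UAS reporter; 24 h compound exposure. Reporter mRNA measured by RT-PCR, FAM labelling, HpaI digestion and capillary electrophoresis; gain-of-signal versus DMSO.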
# Hepatocyte nuclear factor 4-alpha (Homo sapiens), sequence (P41235 whole entry, looked up, the tested form may be a part): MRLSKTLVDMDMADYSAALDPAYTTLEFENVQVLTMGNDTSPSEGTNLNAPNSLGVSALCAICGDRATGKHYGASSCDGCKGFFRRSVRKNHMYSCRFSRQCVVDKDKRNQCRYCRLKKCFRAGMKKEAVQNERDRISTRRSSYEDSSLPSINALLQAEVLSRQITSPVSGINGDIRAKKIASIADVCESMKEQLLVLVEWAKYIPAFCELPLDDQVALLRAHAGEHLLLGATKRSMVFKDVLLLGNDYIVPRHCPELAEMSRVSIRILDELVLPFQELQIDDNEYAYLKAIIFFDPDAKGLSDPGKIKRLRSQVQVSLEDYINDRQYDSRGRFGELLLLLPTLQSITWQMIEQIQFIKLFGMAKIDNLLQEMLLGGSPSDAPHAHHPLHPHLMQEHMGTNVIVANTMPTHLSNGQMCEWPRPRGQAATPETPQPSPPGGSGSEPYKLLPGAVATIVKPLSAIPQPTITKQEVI
# Oxysterols receptor LXR-beta (Homo sapiens), sequence (P55055 whole entry, looked up, the tested form may be a part): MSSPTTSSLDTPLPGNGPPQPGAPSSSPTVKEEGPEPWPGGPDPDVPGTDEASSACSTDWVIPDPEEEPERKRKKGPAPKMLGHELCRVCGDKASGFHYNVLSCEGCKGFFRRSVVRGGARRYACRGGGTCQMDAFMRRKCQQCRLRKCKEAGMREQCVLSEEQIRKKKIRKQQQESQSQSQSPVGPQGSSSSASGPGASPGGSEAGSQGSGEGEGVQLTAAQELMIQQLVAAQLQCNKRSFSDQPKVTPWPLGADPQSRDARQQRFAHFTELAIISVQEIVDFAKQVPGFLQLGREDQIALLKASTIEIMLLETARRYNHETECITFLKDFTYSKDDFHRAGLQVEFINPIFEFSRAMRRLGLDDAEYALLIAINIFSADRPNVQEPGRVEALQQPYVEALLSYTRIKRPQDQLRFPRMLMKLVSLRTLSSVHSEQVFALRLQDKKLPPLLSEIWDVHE
# Nuclear receptor subfamily 1 group I member 3 (Homo sapiens), sequence (Q14994 whole entry, looked up, the tested form may be a part): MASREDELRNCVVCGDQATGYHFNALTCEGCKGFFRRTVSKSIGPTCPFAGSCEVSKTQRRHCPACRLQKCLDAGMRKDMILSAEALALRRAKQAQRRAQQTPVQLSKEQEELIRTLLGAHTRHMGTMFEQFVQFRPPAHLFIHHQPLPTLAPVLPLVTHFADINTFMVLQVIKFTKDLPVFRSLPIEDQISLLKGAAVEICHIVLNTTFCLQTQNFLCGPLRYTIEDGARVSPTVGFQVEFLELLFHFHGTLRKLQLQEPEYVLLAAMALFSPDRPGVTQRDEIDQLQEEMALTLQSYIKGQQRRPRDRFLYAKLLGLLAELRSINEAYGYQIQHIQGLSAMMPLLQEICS
# X-box-binding protein 1 (Homo sapiens), sequence (P17861 whole entry, looked up): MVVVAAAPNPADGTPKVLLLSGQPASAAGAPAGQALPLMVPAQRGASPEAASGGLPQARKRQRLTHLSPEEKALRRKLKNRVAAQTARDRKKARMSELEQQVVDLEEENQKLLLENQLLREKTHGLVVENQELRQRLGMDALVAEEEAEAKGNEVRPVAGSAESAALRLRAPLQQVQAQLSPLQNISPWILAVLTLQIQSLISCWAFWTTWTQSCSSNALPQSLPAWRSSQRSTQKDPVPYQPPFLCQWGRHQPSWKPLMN
# Estrogen-related receptor gamma (Homo sapiens), sequence (P62508 whole entry, looked up, the tested form may be a part): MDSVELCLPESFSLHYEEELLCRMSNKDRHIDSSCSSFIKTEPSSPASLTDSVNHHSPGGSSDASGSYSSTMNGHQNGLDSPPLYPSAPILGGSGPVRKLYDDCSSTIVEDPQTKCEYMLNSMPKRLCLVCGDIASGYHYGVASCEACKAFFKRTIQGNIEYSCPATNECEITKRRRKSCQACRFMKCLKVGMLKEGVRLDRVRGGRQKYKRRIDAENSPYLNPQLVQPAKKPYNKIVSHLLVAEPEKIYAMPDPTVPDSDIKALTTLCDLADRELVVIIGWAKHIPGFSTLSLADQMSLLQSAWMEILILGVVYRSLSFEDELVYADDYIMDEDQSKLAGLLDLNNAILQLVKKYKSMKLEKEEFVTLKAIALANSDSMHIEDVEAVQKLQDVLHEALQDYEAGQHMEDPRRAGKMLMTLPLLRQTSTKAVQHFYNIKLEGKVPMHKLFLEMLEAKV
# Steroid hormone receptor ERR1 (Homo sapiens), sequence (P11474 whole entry, looked up, the tested form may be a part): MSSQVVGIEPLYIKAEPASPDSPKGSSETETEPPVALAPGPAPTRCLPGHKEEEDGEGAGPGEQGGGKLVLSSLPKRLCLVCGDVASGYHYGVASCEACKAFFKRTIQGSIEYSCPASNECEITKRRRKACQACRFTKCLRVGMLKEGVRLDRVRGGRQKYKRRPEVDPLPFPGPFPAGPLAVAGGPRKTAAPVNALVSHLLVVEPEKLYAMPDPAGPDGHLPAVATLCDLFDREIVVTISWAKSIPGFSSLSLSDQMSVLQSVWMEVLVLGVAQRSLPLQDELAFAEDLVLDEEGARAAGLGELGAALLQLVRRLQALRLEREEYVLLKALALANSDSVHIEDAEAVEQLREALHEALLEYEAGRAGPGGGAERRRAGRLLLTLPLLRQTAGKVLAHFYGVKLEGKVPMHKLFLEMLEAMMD
# Estrogen receptor (Homo sapiens), sequence (P03372 whole entry, looked up, the tested form may be a part): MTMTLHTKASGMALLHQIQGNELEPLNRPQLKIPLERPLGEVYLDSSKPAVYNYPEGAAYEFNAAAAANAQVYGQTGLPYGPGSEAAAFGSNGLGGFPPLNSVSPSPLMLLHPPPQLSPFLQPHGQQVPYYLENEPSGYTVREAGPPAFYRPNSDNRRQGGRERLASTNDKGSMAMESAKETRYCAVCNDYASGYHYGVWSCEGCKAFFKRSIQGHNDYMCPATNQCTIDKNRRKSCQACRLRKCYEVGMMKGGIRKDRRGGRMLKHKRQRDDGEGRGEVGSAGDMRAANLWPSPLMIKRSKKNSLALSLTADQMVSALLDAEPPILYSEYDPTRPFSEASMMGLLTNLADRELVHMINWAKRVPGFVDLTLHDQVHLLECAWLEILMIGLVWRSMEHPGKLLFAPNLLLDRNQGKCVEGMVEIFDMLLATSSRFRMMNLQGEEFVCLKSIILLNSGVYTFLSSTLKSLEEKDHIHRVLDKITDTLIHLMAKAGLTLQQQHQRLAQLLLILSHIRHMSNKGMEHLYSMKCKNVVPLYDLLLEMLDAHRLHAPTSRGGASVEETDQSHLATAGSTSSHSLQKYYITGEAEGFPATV
# Bile acid receptor (Homo sapiens), sequence (Q96RI1 whole entry, looked up, the tested form may be a part): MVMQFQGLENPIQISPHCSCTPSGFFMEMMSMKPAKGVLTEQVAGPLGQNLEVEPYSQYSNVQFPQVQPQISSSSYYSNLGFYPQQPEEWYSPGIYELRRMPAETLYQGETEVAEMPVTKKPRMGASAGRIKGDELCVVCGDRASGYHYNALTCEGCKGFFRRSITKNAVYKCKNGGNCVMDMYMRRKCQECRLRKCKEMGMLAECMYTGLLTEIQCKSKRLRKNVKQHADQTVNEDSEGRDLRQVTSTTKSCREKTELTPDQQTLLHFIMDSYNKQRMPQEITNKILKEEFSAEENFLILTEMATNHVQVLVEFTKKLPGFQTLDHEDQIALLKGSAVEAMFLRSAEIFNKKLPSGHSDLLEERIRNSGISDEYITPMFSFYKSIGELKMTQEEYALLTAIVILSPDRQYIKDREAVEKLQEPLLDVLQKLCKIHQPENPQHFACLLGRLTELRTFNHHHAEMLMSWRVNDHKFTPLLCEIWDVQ
# Oxysterols receptor LXR-alpha (Homo sapiens), sequence (Q13133 whole entry, looked up, the tested form may be a part): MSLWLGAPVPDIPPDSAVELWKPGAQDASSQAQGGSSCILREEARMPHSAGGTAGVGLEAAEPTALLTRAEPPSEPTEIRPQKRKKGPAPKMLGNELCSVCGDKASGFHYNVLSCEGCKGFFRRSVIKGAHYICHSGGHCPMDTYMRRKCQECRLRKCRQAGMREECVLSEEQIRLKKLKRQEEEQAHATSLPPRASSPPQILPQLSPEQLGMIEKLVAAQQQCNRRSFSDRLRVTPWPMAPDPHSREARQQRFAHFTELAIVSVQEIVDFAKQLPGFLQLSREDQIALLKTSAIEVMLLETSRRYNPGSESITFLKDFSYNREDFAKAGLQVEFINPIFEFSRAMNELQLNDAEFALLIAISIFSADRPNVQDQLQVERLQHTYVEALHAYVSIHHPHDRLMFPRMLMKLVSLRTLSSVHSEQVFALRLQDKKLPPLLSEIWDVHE
# Transcriptional activator Myb (Homo sapiens), sequence (P10242 whole entry, looked up): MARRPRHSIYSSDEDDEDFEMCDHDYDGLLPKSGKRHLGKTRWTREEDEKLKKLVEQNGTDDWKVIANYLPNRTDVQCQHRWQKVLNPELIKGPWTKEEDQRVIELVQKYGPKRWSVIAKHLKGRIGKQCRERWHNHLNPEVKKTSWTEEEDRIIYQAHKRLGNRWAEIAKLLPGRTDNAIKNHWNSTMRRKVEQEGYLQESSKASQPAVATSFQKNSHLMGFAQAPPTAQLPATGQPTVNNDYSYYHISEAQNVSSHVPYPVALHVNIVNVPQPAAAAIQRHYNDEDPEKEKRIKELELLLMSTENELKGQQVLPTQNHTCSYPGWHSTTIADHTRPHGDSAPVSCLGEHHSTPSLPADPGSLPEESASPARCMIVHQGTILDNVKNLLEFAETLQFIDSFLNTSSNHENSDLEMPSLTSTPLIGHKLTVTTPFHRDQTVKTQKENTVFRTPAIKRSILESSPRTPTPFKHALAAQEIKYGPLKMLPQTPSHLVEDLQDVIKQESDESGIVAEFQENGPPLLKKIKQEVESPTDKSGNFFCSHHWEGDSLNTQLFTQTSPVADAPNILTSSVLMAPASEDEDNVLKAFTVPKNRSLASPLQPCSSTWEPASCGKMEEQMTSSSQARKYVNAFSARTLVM
smiles,measurement,setting,value
CC1=CCC2CC1C2(C)C (stereo unspecified),outcome,[1],inactive
same,outcome,[2],inactive
same,outcome,[3],inactive
same,outcome,[4],inactive
same,outcome,[5],inactive
same,outcome,[6],inactive
same,outcome,[7],inactive
same,outcome,[8],inactive
same,outcome,[9],inactive
C=CCCCCCCCCO,outcome,[3],inactive
same,outcome,[4],inactive
same,outcome,[5],inactive
same,outcome,[10],inactive
same,outcome,[11],inactive
same,outcome,[12],inactive
same,outcome,[7],inactive
same,outcome,[8],inactive
same,outcome,[13],inactive
same,outcome,[9],inactive
COC(=O)c1ccc(C(=O)OC)c(C(=O)OC)c1,outcome,[1],inactive
same,outcome,[2],inactive
same,outcome,[14],inactive
same,outcome,[4],inactive
same,outcome,[15],inactive
same,outcome,[5],inactive
same,outcome,[6],inactive
same,outcome,[16],inactive
same,outcome,[17],inactive
same,outcome,[18],inactive
same,outcome,[7],inactive
same,outcome,[8],inactive
same,outcome,[13],inactive
same,outcome,[9],inactive
CCCCCC1=CCCC1=O,outcome,[1],inactive
same,outcome,[2],inactive
same,outcome,[3],inactive
same,outcome,[14],inactive
same,outcome,[4],inactive
same,outcome,[5],inactive
same,outcome,[19],inactive
same,outcome,[18],inactive
same,outcome,[12],inactive
same,outcome,[7],inactive
same,outcome,[9],inactive
CC(C)(c1ccccc1)c1ccc(Nc2ccc(C(C)(C)c3ccccc3)cc2)cc1,outcome,[1],inactive
same,outcome,[2],inactive
same,outcome,[4],inactive
same,outcome,[5],inactive
same,outcome,[6],inactive
same,outcome,[16],inactive
same,outcome,[11],inactive
same,outcome,[17],inactive
same,outcome,[7],inactive
same,outcome,[13],inactive
same,outcome,[9],inactive
CCC(C)C(=O)OCCc1ccccc1 (stereo unspecified),outcome,[1],inactive
same,outcome,[2],inactive
same,outcome,[4],inactive
same,outcome,[5],inactive
same,outcome,[19],inactive
same,outcome,[18],inactive
same,outcome,[12],inactive
same,outcome,[7],inactive
same,outcome,[9],inactive
CCCCOCCOCCOC(C)=O,outcome,[1],inactive
same,outcome,[2],inactive
same,outcome,[3],inactive
same,outcome,[4],inactive
same,outcome,[15],inactive
same,outcome,[5],inactive
same,outcome,[6],inactive
same,outcome,[11],inactive
same,outcome,[18],inactive
same,outcome,[8],inactive
same,outcome,[9],inactive
CC(c1cc(C(C)(C)C)cc(C(C)(C)C)c1O)c1cc(C(C)(C)C)cc(C(C)(C)C)c1O,outcome,[1],inactive
same,outcome,[2],inactive
same,outcome,[3],inactive
same,outcome,[5],inactive
same,AC50,[19],3.42 µM (active)
same,outcome,[7],inactive
same,outcome,[13],inactive
same,outcome,[9],inactive
Cc1ccccc1CCO,outcome,[1],inactive
same,outcome,[2],inactive
same,outcome,[3],inactive
same,outcome,[5],inactive
same,outcome,[6],inactive
same,outcome,[19],inactive
same,outcome,[9],inactive
Cn1ccnc1,outcome,[1],inactive
same,outcome,[2],inactive
same,outcome,[3],inactive
same,outcome,[15],inactive
same,outcome,[6],inactive
same,outcome,[16],inactive
same,outcome,[11],inactive
same,outcome,[19],inactive
same,outcome,[17],inactive
same,outcome,[12],inactive
same,outcome,[13],inactive
same,outcome,[9],inactive
CC(CCC(=O)O)(c1ccc(O)cc1)c1ccc(O)cc1,outcome,[1],inactive
same,outcome,[2],inactive
same,outcome,[3],inactive
same,outcome,[5],inactive
same,outcome,[6],inactive
same,outcome,[10],inactive
same,outcome,[16],inactive
same,outcome,[11],inactive
same,outcome,[12],inactive
same,outcome,[7],inactive
same,outcome,[8],inactive
CCCCCOC(=O)CCCCC,outcome,[1],inactive
same,outcome,[2],inactive
same,outcome,[3],inactive
same,outcome,[15],inactive
same,outcome,[5],inactive
same,outcome,[6],inactive
same,outcome,[16],inactive
same,outcome,[17],inactive
same,outcome,[9],inactive
O=C(O)C(F)(F)C(F)(F)C(F)(F)C(F)(F)C(=O)O,outcome,[1],inactive
same,outcome,[2],inactive
same,outcome,[3],inactive
same,outcome,[4],inactive
same,outcome,[5],inactive
same,outcome,[16],inactive
same,outcome,[19],inactive
same,outcome,[13],inactive
same,outcome,[9],inactive
C=CC(=O)O[C@H]1C[C@@H]2CC[C@@]1(C)C2(C)C,outcome,[1],inactive
same,outcome,[3],inactive
same,AC50,[14],162 µM (active)
same,AC50,[4],100 µM (active)
same,outcome,[5],inactive
same,outcome,[11],inactive
same,outcome,[17],inactive
same,outcome,[7],inactive
same,outcome,[13],inactive
same,outcome,[9],inactive
